# Reference: the supplement of paper PMC12636033
# ± gives the standard deviation of the averaged measurements. In all, about 33,000 sequences were measured (“E-score (rank enrichment, -0.5 to 0.5)”: median about -0.0075, highest 2% from about 0.23 on). Shown is part of a subset that was picked to be rich in the highest values.
# Tested on: WT Max(13-93) synthetic (M65Nle)
# Assay: PBM 8-mer E-score (E-score (rank enrichment, -0.5 to 0.5)); higher = stronger preferential binding
# Procedure: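 Protein binding microarray (universal PBM chip covering all 10-mers in fixed probe flanks) with chemically synthesized human Max(13-93) bHLH-LZ analogs (not full-length Max) bearing noncanonical residues (hArg, Tha, Aib, Nle at 65) and aromatic Cys staples. Read-out per 8-mer (and its reverse complement): E-score (rank-based enrichment, -0.5 to 0.5) and Z-score of median probe intensity.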
row,Sequence,PBM 8-mer E-score
1,ACGTGGCG,0.296 ± 0.05
2,ATTACATG,0.223 ± 0.061
3,CACAGGTA,0.11 ± 0.061
4,GACGTGCC,-0.0759 ± 0.054
5,CACGTGGG,0.4865 ± 0.00015
6,GTCTGGCA,-0.0283 ± 0.1
7,ATACAAAG,0.0198 ± 0.057
8,CTGTAATA,0.0153 ± 0.064
9,AGGACGGC,-0.0864 ± 0.17
10,ATTTGAAA,0.124 ± 0.0068
11,ACGCACAG,-0.0926 ± 0.096
12,AATGTGGC,0.0312 ± 0.0053
13,CATGCTGG,0.314 ± 0.04
14,CATGTAGA,0.193 ± 0.018
15,CATAACAC,0.236 ± 0.016
16,AATCATGC,0.168 ± 0.0099
17,CCGTGGCG,-0.147 ± 0.07
18,CCGCCTCA,-0.108 ± 0.14
19,GATGTCAA,0.0342 ± 0.06
20,CCCCTATC,-0.00604 ± 0.055
21,ATCATTGC,0.0872 ± 0.064
22,ACATTGTA,0.153 ± 0.06
23,CAAATCGA,-0.0111 ± 0.037
24,CTAACCAC,0.139 ± 0.0048
25,CCGTGCTA,-0.0393 ± 0.0021

row,Sequence,PBM 8-mer E-score
1,TGGAAAAA,0.0641 ± 0.057
2,TGTGGAAA,0.249 ± 0.072
3,CCGTTATA,0.132 ± 0.018
4,CCCACATC,-0.1 ± 0.063
5,CAGCGCCA,-0.237 ± 0.0045
6,TATGTGCA,0.16 ± 0.02
7,GATTAAAC,0.0366 ± 0.087
8,ATTAAGTA,0.259 ± 0.051
9,AATCGGAG,-0.0774 ± 0.087
10,CCTAAGGA,0.089 ± 0.0031
11,CACGTGCA,0.4864 ± 0.0015
12,AACCACAT,0.282 ± 0.045
13,AAATGGTA,0.253 ± 0.056
14,ATATGTTA,0.284 ± 0.051
15,ATGATTTA,0.178 ± 0.027
16,GGAAGGAA,0.0471 ± 0.045
17,AATGACTG,0.102 ± 0.018
18,CATACACG,0.238 ± 0.086
19,AATAATGG,0.044 ± 0.046
20,ATCGCGGC,-0.136 ± 0.14
21,GCGTGTTA,0.242 ± 0.043
22,ACCGCGTC,-0.117 ± 0.08
23,GTATGTGA,-0.0439 ± 0.13
24,CCATGACC,-0.0452 ± 0.14
25,ACACACGC,0.208 ± 0.02

row,Sequence,PBM 8-mer E-score
1,AAATAACG,0.26 ± 0.0036
2,AATTCATG,0.132 ± 0.0098
3,ACATGCTA,0.174 ± 0.035
4,TGACAACA,0.0331 ± 0.06
5,AGTACACG,0.233 ± 0.032
6,AAAAGTAT,0.237 ± 0.021
7,CTCCTGTC,-0.0511 ± 0.018
8,GTGCACAA,-0.0677 ± 0.047
9,ATAACACC,0.106 ± 0.076
10,CCCATGGG,-0.0583 ± 0.12
11,AAACCCAT,0.236 ± 0.013
12,AAATGACA,0.248 ± 0.04
13,AACACCGC,-0.0751 ± 0.024
14,AACATGGA,0.106 ± 0.052
15,AGGCTAGG,0.0514 ± 0.046
16,ATATAAAA,0.257 ± 0.14
17,CCCGTGTA,0.183 ± 0.1
18,CGACCGTA,-0.107 ± 0.19
19,AACATGGC,0.118 ± 0.02
20,ACACGTAG,0.0871 ± 0.035
21,AAACATAT,0.144 ± 0.0056
22,GCGTTTTA,0.0184 ± 0.062
23,AAGATATC,0.0756 ± 0.073
24,CCATGTAA,0.0612 ± 0.026
25,AGATGGCC,-0.092 ± 0.12

row,Sequence,PBM 8-mer E-score
1,ATATAAAG,0.138 ± 0.006
2,CATCATGA,0.0797 ± 0.1
3,AACAGATT,-0.0422 ± 0.079
4,AATGCACA,0.128 ± 0.055
5,AAACAGTT,0.0134 ± 0.022
6,GCAGTGAA,0.0345 ± 0.11
7,AGTTGCTC,-0.143 ± 0.047
8,TCGAGACA,-0.125 ± 0.06
9,TCATACGA,0.115 ± 0.021
10,GTAGTGAC,-0.0549 ± 0.095
11,TATTATAA,0.291 ± 0.094
12,AGTATCTA,0.253 ± 0.022
13,AAAAGTAC,0.155 ± 0.029
14,CGATTAGC,-0.18 ± 0.11
15,CTGTTTAC,0.0925 ± 0.099
16,CCTTTGCG,0.00668 ± 0.0019
17,CATGCCGC,0.0835 ± 0.051
18,GATAATCA,0.253 ± 0.14
19,AACTTGCA,0.193 ± 0.046
20,ACGTGGGA,0.302 ± 0.039
21,AATAACAT,0.181 ± 0.049
22,CACGTTCA,0.163 ± 0.018
23,ATCACGCC,0.0823 ± 0.14
24,CATTATTC,0.137 ± 0.063
25,CTGTAACA,0.044 ± 0.048

row,Sequence,PBM 8-mer E-score
1,AGATGACT,-0.172 ± 0.045
2,GAGGATGC,-0.0499 ± 0.029
3,TGTTTTAA,0.115 ± 0.0028
4,CCGCCCCC,-0.124 ± 0.051
5,ACCCGAAC,-0.0582 ± 0.096
6,CGACGCAA,-0.157 ± 0.015
7,ACTTGGGG,0.0672 ± 0.1
8,ATCCGAAA,-0.03 ± 0.061
9,GTCGGTCA,-0.151 ± 0.14
10,GACGACAA,0.0432 ± 0.014
11,CATGTTGC,0.12965 ± 2.8e-05
12,CGTAGGCA,-0.0828 ± 0.077
13,TACTTGGA,0.0409 ± 0.043
14,AACATACG,0.246 ± 0.04
15,AACATAAG,0.097 ± 0.013
16,AATCCTGG,-0.171 ± 0.16
17,ATATTCAT,0.218 ± 0.056
18,TATGACGA,0.0259 ± 0.072
19,ATCCCTCC,0.0287 ± 0.088
20,ATATAAAT,0.26 ± 0.013
21,TGTGGTAA,0.0282 ± 0.15
22,AAGTGTAG,0.111 ± 0.079
23,ATATTACG,0.241 ± 0.0048
24,AACAATGC,0.161 ± 0.14
25,GCGTCTCA,-0.13 ± 0.025

row,Sequence,PBM 8-mer E-score
1,CGCAATAG,-0.129 ± 0.02
2,CAAAAAAA,0.248 ± 0.0035
3,AACTACAG,-0.0267 ± 0.018
4,ACGCACGC,0.205 ± 0.014
5,AATGTGTC,0.0393 ± 0.0075
6,ACAAACAC,0.268 ± 0.053
7,CCCGTGTC,0.0152 ± 0.049
8,AAATGCGA,-0.0159 ± 0.018
9,AGGTGGTC,-0.0706 ± 0.0051
10,CGTGGCTA,0.193 ± 0.013
11,CCTGTGCG,-0.0525 ± 0.063
12,AACCACGA,0.198 ± 0.016
13,AGCCACAT,0.0887 ± 0.052
14,AGCATTTA,-0.11 ± 0.038
15,ACTGCAAT,-0.0126 ± 0.077
16,CTATGTCA,0.0959 ± 0.026
17,AAATAAGT,0.126 ± 0.0013
18,GCTCACGA,0.0957 ± 0.066
19,GTATGTCA,0.246 ± 0.028
20,AAAGAAAC,0.0488 ± 0.013
21,AAATTATG,0.127 ± 0.011
22,CGCAAGCA,0.1148 ± 0.001
23,AAACACGA,0.19 ± 0.11
24,ATAATTTG,0.254 ± 0.031
25,AATGTGAA,0.181 ± 0.089

row,Sequence,PBM 8-mer E-score
1,ATAACTAT,0.143 ± 0.042
2,AGATACAA,0.126 ± 0.036
3,GTTGTAGA,-0.101 ± 0.093
4,ACCGTGTC,-0.0348 ± 0.1
5,ATCATAAT,0.269 ± 0.033
6,AAGCATGA,0.152 ± 0.064
7,CAGTGATG,0.0281 ± 0.13
8,ACATAAAA,0.192 ± 0.085
9,GTGACACA,0.0907 ± 0.1
10,ACAGCATA,0.00665 ± 0.081
11,CTCTAATC,-0.0502 ± 0.086
12,CCGACGGA,-0.238 ± 0.0081
13,CCATCCAC,0.155 ± 0.16
14,CCGATTAG,0.0704 ± 0.0021
15,CCGTGCAC,0.0618 ± 0.097
16,AGCAAACC,0.102 ± 0.14
17,ACGTGTAC,0.354 ± 0.014
18,AGCACTCC,0.0118 ± 0.13
19,GACCAGCC,-0.205 ± 0.093
20,ATGGCTAG,0.0642 ± 0.13
21,CCATGCAA,0.127 ± 0.083
22,AATCGATC,-0.232 ± 0.024
23,ACGTGGAT,0.383 ± 0.044
24,ACCTCAAT,-0.0496 ± 0.16
25,GAAATATA,0.219 ± 0.035
